Data as given in PubChem BioAssay (NCATS).
Records with an inconclusive call do not appear. Active and inactive are the calls of the source. Calls come from the whole dose curve; as a rule, active = well fitted curve in either direction with a large enough effect (not every such curve was filed as active); inconclusive = small, poorly fitted or top-dose-only effect, or another doubt; inactive = flat fitted curve, though single readings scatter.

Test: AP1 Signaling Pathway (AID 357)
Conditions: ME-180 (cervical carcinoma) AP-1-bla reporter, EGF-induced, beta-lactamase ratio, 5 h; at 38 µM (top of the series) unless noted
In short: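 AP-1-bla ME-180 cells with beta-lactamase reporter under AP-1 response element, stimulated with EC50 EGF; compounds titrated, 5 hours at 37 degrees Celsius. CCF4 read at 460/530 nm ratio; positive and negative modulators judged by AC50.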
% is set by controls: 0 for no effect and ±100 for the full control effect.

| Compound | activity change, negative = inhibition |
| --- | --- |
| COc1ccc2c(c1)c(CC(=O)O)c(C)n2C(=O)c1ccccc1 | 1.55% (inactive) |
| O=C(O)Cc1ccc(O)c(O)c1 | -7.22% (inactive) |
| CCC(=O)N1CCN(C(=O)c2ccccc2)CC1 | -5.7% (inactive) |
| Cn1ccnc1 | -6.19% (inactive) |
| CC(N)=O | 9.17% (inactive) |
| CCN(CC)CCCCCCCCOC(=O)c1cc(OC)c(OC)c(OC)c1 | 20.2% (inactive) |
| O=c1[nH]c2ccccc2c2ccccc12 | -9.69% (inactive) |
| [Li+] | 3.61% (inactive) |
| N#Cc1cc2nc(O)c(O)nc2cc1[N+](=O)[O-] | -1.83% (inactive) |
| COc1ccccc1N1CCN(CCCCN2C(=O)c3ccccc3C2=O)CC1 | -12.6% (inactive) |
| Cn1cc(C(=O)OCC2CCN(CCNS(C)(=O)=O)CC2)c2ccccc21 | -4.52% (inactive) |
| O=C(O)C1=CCCNC1 | -0.308% (inactive) |
| CN[C@H](CC(=O)O)C(=O)O | -0.55% (inactive) |
| O=c1ccc2c(OCCCCc3ccccc3)c3ccoc3cc2o1 | -12.4% (inactive) |
| COc1ccc2c(c1)c(CC(=O)O)c(C)n2Cc1ccc(Cl)cc1 | -18.2% (inactive) |
| COc1ccccc1N1CCN(CCCNc2c(C)c(=O)n(C)c(=O)n2C)CC1 | 8.51% (inactive) |
| COCc1nc2c([nH]1)c(=O)n(C)c(=O)n2CC(C)C | 1.03% (inactive) |
| O=c1onc2n1-c1cc(Br)ccc1OC2 | 1.26% (inactive) |
| CCCn1c(=O)c2[nH]c(-c3ccc(S(=O)(=O)O)cc3)nc2n(CCC)c1=O | 7.54% (inactive) |
| O=C(c1ccc2c(c1)OCCO2)N1CCCCC1 | 1.86% (inactive) |
